We go through 40 compounds from PubChem BioAssay (EPA / NIEHS).

Activity calls are given as the source filed them. Rule for the calls: active = hit-call score of the fitted dose curve at least 0.9, where 1 is the maximum; inactive = score below 0.9.

This assay is described as follows: ATG_TA_CIS: Attagene CIS-FACTORIAL HepG2 Assay for human TA Basal Promoter (AID 2282964). Conditions: HepG2 Attagene CIS-factorial TA basal promoter reporter; actives raise or lower the signal. Here is the method: ATG_CIS is a cell-based, multiplexed-readout assay that uses HepG2, a human liver cell line, with measurements taken at 24 hours after chemical dosing in a 24-well plate.ATG_TA_CIS is one of 52 assay component(s) measured or calculated from the ATG_CIS assay. It is designed to make measurements of mRNA induction, a form of inducible reporter, as detected with fluorescence intensity signals by Reverse transcription polymerase chain reaction (RT-PCR) and Capillary electrophoresis technology.Data from the assay component ATG_TA_CIS was analyzed into 1 assay endpoint. This assay endpoint, ATG_TA_CIS, was analyzed with bidirectional fitting relative to DMSO as the negative control and baseline of activity. Using a type of inducible reporter, measures of mRNA for gain or loss-of-signal activity can be used to understand the background control at the transcription factor-level as they relate to the gene . Furthermore, this assay endpoint can be referred to as a secondary readout, because this assay has produced multiple assay endpoints where this one serves a background control function. To generalize the intended target to other relatable targets, this assay endpoint is annotated to the background measurement intended target family, where the subfamily is internal marker.
Human liver HepG2 cells are transiently transfected with multiple reporter transcription units (MRTUs) in 6-well plates using FuGene 6 reagent (Roche; 3 ml FuGene/1 mg DNA). The MRTU constructs are regulated by a cis-regulating element (promoter). […] A major difference between the CIS and TRANS system is that in CIS activities of endogenous TFs are measured, whereas the TRANS assay evaluates changes in activities of exogenous, chimeric NR-Gal4 proteins. […] At the end of 24 hour incubation, total RNA was isolated using TriZol reagent (Invitrogen). The isolated RNA is then reverse-transcribed using oligo(dT) primer and Mo-MLV reverse transcriptase (Invitrogen) with DNAse I (Ambion) treatment for 30 min. The one-tenth of the produced cDNA was amplified by PCR using Taq DNA polymerase (Invitrogen) and two reporter sequence-specific primers. The PCR products were fluorescently labeled by primer extension with 6-arboxyfluorescein (6-FAM) 5'-labeled reporter sequence-specific primer (2 min at 95 C, 20 s at 68 C and 10 min at 72 C) and these products were digested with 5U of HpaI (New England Biolabs) for 2h at 37 C. The fragments were purified using Qiaquick PCR columns (Qiagen), analyzed on an ABI 3130xL genetic analyzer (Applied Biosystems) with peak positions identified by using a set of X-rhodamine (ROX)-labeled MapMarker1000 molecular weight standards (BioVentures). The raw capillary electrophoresis data was processed using Attagraph software (Attagene).
Regarding `CC1CC(=O)CC(C)(C)C1` (stereo not given), the compound was called inactive. Same read-out and setting: in the case of `Cc1ccc(C)c(OCCCC(C)(C)C(=O)O)c1` it was “inactive”; in that of `CCOC(=O)/C=C\C(=O)OCC`, “inactive”; in that of `Cc1ccccc1CCO`, “inactive”. For the compound `CCN(CC)c1cccc(C)c1`, the compound was classed as inactive. On the same count and under the same terms, in the case of `O=C(O)CC(C(=O)O)S(=O)(=O)O` (stereo not given) it was “inactive”; in that of `CC(C)OC(=O)c1ccccc1`, “inactive”. The same measure, in the same setting: in the case of `CCc1cccc(C)c1N(C(=O)CS(=O)(=O)O)C(C)COC` (stereo not given) it was “inactive”; in that of `C=CCCCCCCCCOC(C)=O`, “inactive”. As to `Nc1ccc(C(=O)OCCCOC(=O)c2ccc(N)cc2)cc1`, the half-maximal activity concentration (AC50) is 63.7 µM (active). Take `c1ccc(Nc2cccc3ccccc23)cc1`: the compound was called inactive. On the same count and under the same terms, in the case of `O=C(Cl)c1ccc(C(=O)Cl)cc1` it was “inactive”; in that of `CCc1occc(=O)c1O`, “inactive”.

For `CCC1COC(=O)O1` (stereo not given), the result was inactive.

With `Cc1ccc([N+](=O)[O-])cc1N`, the outcome was inactive. On the same count and under the same terms, in the case of `O=S(=O)(O)c1ccc(N=Nc2c(O)ccc3ccccc23)cc1` it was “inactive”. Still for that read-out and setting: in the case of `Cc1cccc(C(C)(C)C)c1O` it was “inactive”; in that of `CC1=NN(c2ccc(S(=O)(=O)O)cc2)C(=O)C1N=Nc1ccccc1` (stereo not given), “inactive”. The same measure, in the same setting: in the case of `Fc1ccc(Br)cc1` it was “inactive”. Consider `CCC1(C)C(=O)N(Cl)C(=O)N1Cl` (stereo not given), for which the outcome was inactive. Regarding `COC(Cc1ccccc1)OC`, the compound was called inactive. Same read-out and setting: in the case of `CC(C)=NNC(N)=S` it was “inactive”; in that of `CC1(C)[C@@H]2CC[C@@]1(C)C(=O)C2`, “inactive”.

As for `CN1CCN(C)CC1`, the compound was called inactive. Take `CN(C)c1ccc2nc3ccc(=[N+](C)C)cc-3sc2c1`: the compound was called inactive. On the same count and under the same terms, in the case of `C[N+](C)(C)CCCNS(=O)(=O)C(F)(F)C(F)(F)C(F)(F)C(F)(F)C(F)(F)C(F)(F)C(F)(F)C(F)(F)F` it was “inactive”. On the same count and under the same terms, in the case of `C=CC(=O)NC(C)(C)C` it was “inactive”. Still for that read-out and setting: in the case of `CCCCCCCO` it was “inactive”.

Turning to `CCCCOC(=O)CCC(C)=O`, the compound was classed as inactive. On to `COc1cc(O)c(C(=O)c2ccccc2)cc1S(=O)(=O)O`, for which the outcome was inactive. Consider `Cc1cc(C)c(C=O)c(C)c1`, for which the call was inactive. The same measure, in the same setting: in the case of `CCCCCCCCCCCC(=O)OCC` it was “inactive”; in that of `CCCCCCCCCCCCCc1ccccc1`, “inactive”; in that of `CC1CCC(C(C)(C)S)C(=O)C1` (stereo not given), “inactive”. On the same count and under the same terms, in the case of `CC(=O)CCC=C(C)C` it was “inactive”.

Consider `Cn1cccc1`, for which the result was inactive. Still for that read-out and setting: in the case of `CC(C)c1cccc(C(C)C)c1N` it was “inactive”; in that of `CC(CC(C)C)=NO`, “inactive”. On the same count and under the same terms, in the case of `CC(C)c1ccc(O)c(C(C)C)c1` it was “inactive”; in that of `CCCCC1C(=O)N(c2ccccc2)N(c2ccccc2)C1=O`, “inactive”.
